In paper PMC10812921, “Transcriptional Coactivator BOB1 (OBF1, OCA-B) Modulates the Specificity of DNA Recognition by the POU-Domain Factors OCT1 and OCT2 in a Monomeric Configuration”:

What was measured:
POU1 (OCT1 POU domain) = POU1 (OCT1 POU domain) (human, UniProt P14859 260-458); experiment: EMSA-SELEX-seq; no BOB1; 20 mM Tris-HCl pH 7.6, 140 mM NaCl, 10% glycerol, 0.5 mM EDTA, 0.05% Triton X-100, 0.1 mg/mL BSA, 0.1 mg/mL poly(dI-dC), 5 mM DTT, room temperature, 20 min; high values mean tight binding; conditions: protein: recombinant; dsDNA, one strand shown
Sequence of POU1 (OCT1 POU domain) (P14859 260-458): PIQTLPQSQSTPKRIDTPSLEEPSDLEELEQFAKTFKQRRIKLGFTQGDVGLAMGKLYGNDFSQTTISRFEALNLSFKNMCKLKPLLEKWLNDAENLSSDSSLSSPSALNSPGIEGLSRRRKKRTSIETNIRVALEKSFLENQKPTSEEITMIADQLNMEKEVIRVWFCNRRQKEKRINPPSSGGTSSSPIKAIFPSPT
Outline: (§1)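 Tagged POU-domain proteins were expressed in E. coli BL21, purified under denaturing conditions and renatured. Then 30 ng was mixed with 300 ng of a PCR-amplified double-stranded random 35-nt library, with or without 28 ng coactivator protein, in 20 μL Tris–HCl pH 7.6 binding buffer for 20 min at RT. Complex bands were cut from native 6% PAGE, eluted and PCR-amplified over four rounds, then Illumina-sequenced. Binding preference is the percentage of sequenced 8-mers matching a motif pattern.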

POU2 (OCT2 POU domain) = target: T1, POU2 (OCT2 POU domain) (human, UniProt P09086 175-386); experiment: as above; conditions: protein: recombinant; dsDNA, one strand shown
T1 sequence: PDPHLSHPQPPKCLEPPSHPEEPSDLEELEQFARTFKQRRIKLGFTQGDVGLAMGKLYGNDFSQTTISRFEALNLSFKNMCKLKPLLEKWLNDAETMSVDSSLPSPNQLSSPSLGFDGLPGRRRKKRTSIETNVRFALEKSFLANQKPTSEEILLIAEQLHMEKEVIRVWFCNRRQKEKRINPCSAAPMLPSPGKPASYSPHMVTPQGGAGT
Outline: as §1

[1] = target: POU1 (OCT1 POU domain);BOB1 (OBF1, OCA-B) (human;human, UniProt P14859;Q16633 260-458;1-256, |); experiment: EMSA-SELEX-seq; with BOB1 (ternary complex band); 20 mM Tris-HCl pH 7.6, 140 mM NaCl, 10% glycerol, 0.5 mM EDTA, 0.05% Triton X-100, 0.1 mg/mL BSA, 0.1 mg/mL poly(dI-dC), 5 mM DTT, room temperature, 20 min; high values mean tight binding; conditions: protein: recombinant;recombinant; copies: 1;1; dsDNA, one strand shown
Outline: as §1

[2] = target: T2, POU2 (OCT2 POU domain);BOB1 (OBF1, OCA-B) (human;human, UniProt P09086;Q16633 175-386;1-256, |); experiment: as above; conditions: protein: recombinant;recombinant; copies: 1;1; dsDNA, one strand shown
T2 sequence 1: T1 sequence
T2 sequence 2: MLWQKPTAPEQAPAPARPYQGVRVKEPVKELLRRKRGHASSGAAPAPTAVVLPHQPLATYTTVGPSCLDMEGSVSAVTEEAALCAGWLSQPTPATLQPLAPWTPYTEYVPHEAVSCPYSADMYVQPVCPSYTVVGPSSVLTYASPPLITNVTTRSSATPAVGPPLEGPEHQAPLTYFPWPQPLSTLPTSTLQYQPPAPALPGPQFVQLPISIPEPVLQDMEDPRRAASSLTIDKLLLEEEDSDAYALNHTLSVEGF
Outline: as §1

| Sequence | binding signal (POU1 (OCT1 POU domain)) | binding signal (POU2 (OCT2 POU domain)) | binding signal [1] | binding signal [2] |
| --- | --- | --- | --- | --- |
| ACAAAAAA | 0.0656 % of ANNNNAAN 8-mers | 0.0621 % of ANNNNAAN 8-mers | 0.0808 % of ANNNNAAN 8-mers | 0.0528 % of ANNNNAAN 8-mers |
| ATGGCAAA | 0.0774 % of ANNNNAAN 8-mers | 0.057 % of ANNNNAAN 8-mers | 0.113 % of ANNNNAAN 8-mers | 0.0776 % of ANNNNAAN 8-mers |
| AGGTTAAA | 0.0545 % of ANNNNAAN 8-mers | 0.0731 % of ANNNNAAN 8-mers | 0.0578 % of ANNNNAAN 8-mers | 0.052 % of ANNNNAAN 8-mers |
| AGATCAAA | 0.0393 % of ANNNNAAN 8-mers | 0.0483 % of ANNNNAAN 8-mers | 0.0414 % of ANNNNAAN 8-mers | 0.0355 % of ANNNNAAN 8-mers |
| ATCTTAAC | 0.0351 % of ANNNNAAN 8-mers | 0.0449 % of ANNNNAAN 8-mers | 0.0402 % of ANNNNAAN 8-mers | 0.0512 % of ANNNNAAN 8-mers |
| AACCCAAC | 0.0103 % of ANNNNAAN 8-mers | 0.0132 % of ANNNNAAN 8-mers | 0.0113 % of ANNNNAAN 8-mers | 0.0182 % of ANNNNAAN 8-mers |
| AATGTAAG | 0.104 % of ANNNNAAN 8-mers | 0.106 % of ANNNNAAN 8-mers | 0.089 % of ANNNNAAN 8-mers | 0.0958 % of ANNNNAAN 8-mers |
| AATACAAG | 0.0637 % of ANNNNAAN 8-mers | 0.0662 % of ANNNNAAN 8-mers | 0.0675 % of ANNNNAAN 8-mers | 0.0479 % of ANNNNAAN 8-mers |
| ATAAGAAA | 0.1 % of ANNNNAAN 8-mers | 0.0955 % of ANNNNAAN 8-mers | 0.118 % of ANNNNAAN 8-mers | 0.0826 % of ANNNNAAN 8-mers |
| AATCTAAG | 0.0553 % of ANNNNAAN 8-mers | 0.0587 % of ANNNNAAN 8-mers | 0.062 % of ANNNNAAN 8-mers | 0.0545 % of ANNNNAAN 8-mers |
| ATCATAAC | 0.0324 % of ANNNNAAN 8-mers | 0.0374 % of ANNNNAAN 8-mers | 0.023 % of ANNNNAAN 8-mers | 0.0322 % of ANNNNAAN 8-mers |
| ACCACAAA | 0.0141 % of ANNNNAAN 8-mers | 0.0196 % of ANNNNAAN 8-mers | 0.014 % of ANNNNAAN 8-mers | 0.0198 % of ANNNNAAN 8-mers |
| AAACTAAT | 0.104 % of ANNNNAAN 8-mers | 0.129 % of ANNNNAAN 8-mers | 0.0808 % of ANNNNAAN 8-mers | 0.0925 % of ANNNNAAN 8-mers |
| ACTCGAAA | 0.0271 % of ANNNNAAN 8-mers | 0.0357 % of ANNNNAAN 8-mers | 0.0293 % of ANNNNAAN 8-mers | 0.0314 % of ANNNNAAN 8-mers |
| AACCGAAT | 0.0412 % of ANNNNAAN 8-mers | 0.0363 % of ANNNNAAN 8-mers | 0.0324 % of ANNNNAAN 8-mers | 0.0487 % of ANNNNAAN 8-mers |
| AGCGTAAG | 0.0214 % of ANNNNAAN 8-mers | 0.0293 % of ANNNNAAN 8-mers | 0.0215 % of ANNNNAAN 8-mers | 0.0338 % of ANNNNAAN 8-mers |
| ACTCCAAA | 0.0259 % of ANNNNAAN 8-mers | 0.0219 % of ANNNNAAN 8-mers | 0.0277 % of ANNNNAAN 8-mers | 0.0149 % of ANNNNAAN 8-mers |
| ATAGTAAA | 0.12 % of ANNNNAAN 8-mers | 0.115 % of ANNNNAAN 8-mers | 0.128 % of ANNNNAAN 8-mers | 0.106 % of ANNNNAAN 8-mers |
| ATTAAAAG | 0.149 % of ANNNNAAN 8-mers | 0.171 % of ANNNNAAN 8-mers | 0.115 % of ANNNNAAN 8-mers | 0.102 % of ANNNNAAN 8-mers |
| ATAATAAA | 0.194 % of ANNNNAAN 8-mers | 0.251 % of ANNNNAAN 8-mers | 0.117 % of ANNNNAAN 8-mers | 0.0999 % of ANNNNAAN 8-mers |
| AGCCAAAG | 0.0286 % of ANNNNAAN 8-mers | 0.0219 % of ANNNNAAN 8-mers | 0.0363 % of ANNNNAAN 8-mers | 0.019 % of ANNNNAAN 8-mers |
| ATTAGAAC | 0.0427 % of ANNNNAAN 8-mers | 0.0564 % of ANNNNAAN 8-mers | 0.0355 % of ANNNNAAN 8-mers | 0.0355 % of ANNNNAAN 8-mers |
| ATTTGAAA | 0.142 % of ANNNNAAN 8-mers | 0.0995 % of ANNNNAAN 8-mers | 0.178 % of ANNNNAAN 8-mers | 0.0933 % of ANNNNAAN 8-mers |
| AGGATAAT | 0.168 % of ANNNNAAN 8-mers | 0.209 % of ANNNNAAN 8-mers | 0.0952 % of ANNNNAAN 8-mers | 0.106 % of ANNNNAAN 8-mers |
| ACTCAAAA | 0.0427 % of ANNNNAAN 8-mers | 0.0339 % of ANNNNAAN 8-mers | 0.046 % of ANNNNAAN 8-mers | 0.0363 % of ANNNNAAN 8-mers |
